# Experimental data: PubChem BioAssay (NCI)
# This is part of a sample that, as a whole, favours compounds with a hit. Of some 83,000 tested, about 20% had one in any assay.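 Results are percent growth after 48 hours of single-concentration exposure. 100 means growth as in untreated cells, lower positive values show inhibition; negative values down to -100 show cell death.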 Active and inactive are the calls of the source.
# System: LOX IMVI melanoma
# Experiment: NCI-60 one-dose screen, 48 h (100 = growth as untreated, 0 = no growth, -100 = all killed)
# Details: 10 µM unless noted
# Experimental: Growth inhibition of the LOX IMVI human tumor cell line is measured as a screen for anti-cancer activity. Cells are grown in 96 well plates and exposed to the test compound for 48 hours. Compounds are tested at a single concentration, which is 10^-5 M for most compounds. The reported endpoint is percent growth (GI% or GIPRCNT), where numbers from 0 - 100% represent growth inhibition, and numbers from -100% - 0 represent cell death. For example, a value of 40 represents 60% growth inhibition. A value of 0 means no net growth occurred over the course of the experiment. A value of -40 indicates 40% of cells at the beginning of the experiment died by the end of the experiment. A value of -100 means all cells are dead at the end of the experiment.
# NCI-60 Human Tumor Cell Lines Screen was performed using the standard one-dose NCI protocol, which is described in more detail at https://dtp.cancer.gov/discovery_development/nci-60/default.htm.
# Compounds with GIPRCNT values below 10 were considered active. Activity score was based on GIPRCNT using the following formula: […]
# Score is 0 for GIPRCNT values of 100 or above, 50 for GIPRCNT values of 0, and 100 for GIPRCNT values of -100.
row,SMILES,growth
1,CCc1ccc2c(c1)N(CCO)C1=C(C(=O)OC1)C2c1cccc(Cl)c1 (stereo not given),44.3% (inactive)
2,Nc1nc(N)c2cc(Sc3ccc(Cl)cc3)ccc2n1,27% (inactive)
3,COC(=O)C(CCC(=O)CCl)N1C(=O)c2ccccc2C1=O (stereo not given),-44.1% (active)
4,Nc1ccc(C(OC(=O)c2cc3ccccc3c(Cc3c(O)c(C(=O)OC(c4ccc(N)cc4)(c4ccc(N)cc4)c4ccc(N)cc4)cc4ccccc34)c2O)(c2ccc(N)cc2)c2ccc(N)cc2)cc1,24% (inactive)
5,Cc1cc(Cl)c2ccc(N(C)C)cc2n1,96.9% (inactive)
6,COc1ccccc1NC(=O)OCC12COCN1COC2,107% (inactive)
7,CCOC(=O)c1ccc(NC(=O)NC2=NCCS2)cc1,92.4% (inactive)
8,Fc1ccc(-c2ccnc3nc(-c4ccncc4)nn23)cc1,100% (inactive)
9,CC(C)=CCC[C@H](C)c1ccc(C)c2c1OCN(CCO)C2,100% (inactive)
10,Nc1nc2c(c3ncccc13)C(c1ccccc1)Cc1ncccc1-2 (stereo not given),70.9% (inactive)
11,Cc1cc(NC(=O)c2ccc(N)cc2)ccc1N=Nc1ccc2cc(S(=O)(=O)O)cc(S(=O)(=O)O)c2c1,99% (inactive)
12,CN(C)c1ccc(Nc2c3ccccc3nc3ccccc23)cc1,-7.85% (active)
13,ClCc1cccc(CSc2ncnc3c2ncn3Cc2cccc(CCl)c2)c1,-8.54% (active)
14,COc1cc2nccc(Oc3ccc(NC(=O)C4(C(=O)Nc5ccc(F)cc5)CC4)cc3)c2cc1O,39.8% (inactive)
15,COc1cc(/C=C2\C(=O)Nc3ccc(N(C)C)cc32)cc(OC)c1OC,32.8% (inactive)
16,COc1cc(C2Nc3ccccc3S2)cc(CN2CCOCC2)c1O (stereo not given),78.2% (inactive)
17,COc1cc2c(cc1I)-c1c(cc(OC)c(OC)c1OC)CC[C@@H]2NC(C)=O,33.8% (inactive)
18,Oc1[nH]c2ccccc2c1/C=c1/ccc2c(c1)N=C(c1ccc(C(F)(F)F)cc1)N=2,43.4% (inactive)
19,Fc1cc(-c2nnc3sc(-c4ccc(Cl)cc4)nn23)c(Cl)cc1Cl,91.7% (inactive)
20,CCCC(CCC)NCC(O)c1cc(-c2ccc(C(F)(F)F)cc2)nc(C(F)(F)F)c1 (stereo not given),-64.2% (active)

row,SMILES,growth
1,O=C(Nc1ccc2ncnc(Nc3ccc(F)c(Cl)c3)c2c1)c1cccs1,51% (inactive)
2,CCCCCCCCNC(C)C(O)c1ccc(SC(C)C)cc1 (stereo not given),-95.5% (active)
3,CCN(CC)CCCC(C)Nc1cnc(C(=O)Nc2ccc(Cl)c3cccnc23)cn1 (stereo not given),-83.9% (active)
4,CC(C)(C)NC(=O)C(OC(=O)C1CCc2cc(F)ccc2O1)c1ccccc1Cl (stereo not given),102% (inactive)
5,CN1CCN(Cc2ccc(NC(=O)c3ccc(C#N)c(C#Cc4cnc(N)c5ncccc45)c3)cc2C(F)(F)F)CC1,82.5% (inactive)
6,CCCc1n(Cc2ccc3ccccc3n2)cc[n+]1Cc1ccc2ccccc2n1,18% (inactive)
7,Cc1ccc(-c2cnc3sc4ccc(Cl)cc4n23)cc1,94.2% (inactive)
8,O=C(CSc1ccc(Cl)cc1)Nc1ccc(-c2nc3ccccc3s2)c(Cl)c1,63.2% (inactive)
9,COc1ccc(C(=O)/C=C/c2cn(-c3ccccc3)nc2-c2cccc(Nc3ccnc4cc(Cl)ccc34)c2)cc1,104% (inactive)
10,Cc1c(O)c(=O)n(-c2ccccc2)n1C,105% (inactive)
11,CN(C)c1ccc(/C=C(\C#N)c2nc3ccccc3n2C)cc1,46.2% (inactive)
12,Cc1cc(C)cc(NC(=O)Cn2nncc2CN2C(=O)CSC2=O)c1,91.3% (inactive)
13,C#CC[C@@H]1C[C@]2(C)[C@H]3CC=C4[C@H]5[C@@H](C)[C@H](C)CC[C@]5(C(=O)NCCCCCCCCN)CC[C@@]4(C)[C@]3(C)CC[C@H]2C(C)(C)[C@H]1OC(C)=O,-52.9% (active)
14,COc1ccc(-c2[nH]nc(N)c2-c2cc(OC)c(OC)c(OC)c2)cc1,12.1% (inactive)
15,CCN(CC)c1ccc2nc3c4ccccc4c(=O)cc-3n(-c3ccccc3)c2c1,-23.2% (active)
16,O=C(Nc1ccc(OS(=O)(=O)c2ccc(F)cc2)cc1)C12CC3CC(CC(C3)C1)C2,61.6% (inactive)
17,CNC(=O)c1cc(Oc2ccc(NC(=O)c3[nH]c(SC)nc3-c3ccc(F)cc3)cc2)ccn1,57.7% (inactive)
18,O=C1OCC2=C1C(c1ccc(Cl)c(Cl)c1)c1cc3c(cc1N2CCO)CCC3 (stereo not given),32.8% (inactive)
19,COc1cc(/C=C/C(=O)c2ccc(NC(=O)CSc3nnc(-c4ccc(Cl)cc4)n3-c3ccccc3)cc2)cc(OC)c1OC,73.9% (inactive)
20,COCCn1c(Nc2ccc(C(=O)NO)cc2)nc2ccccc21,73.6% (inactive)
